Experimental findings from PubChem BioAssay (NCATS) are described below.

Values joined by “and” are separate entries in the source; they are usually repeats but may differ in a detail not shown here. Identical values can stand only once. A number with no mark means an inactive call. Records with an inconclusive call do not appear. Active and inactive are the calls of the source. Unless noted, the call rests on the fitted dose curve; in most records, active means well fitted curve in the direction sought with a large enough effect; inconclusive means small, poorly fitted or top-dose-only effect, or another doubt; inactive means no such curve, though single readings can be large; an effect the other way counts as inactive or inconclusive.

The nature of experiment [1]: qHTS assay for small molecule agonists of the antioxidant response element (ARE) signaling pathway (AID 651741; active means well fitted activation curve with a large enough effect in the signal ratio; the % refers to the signal ratio; further: potency means the concentration at half of the fitted maximal effect; on activation: % of control where 0% means no effect). The essentials:
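Reporter: beta-lactamase under ARE, stably in HepG2. Exposure: 16 h, 37 C, compounds delivered in DMSO by pin tool after 5 h cell preincubation. Readout: FRET substrate fluorescence after 2 h at RT.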

Experiment [2] can be described thus: qHTS assay for small molecule activators of the p53 signaling pathway (AID 651743; active means well fitted activation curve with a large enough effect in the signal ratio, not every such curve was filed as active; the % refers to the signal ratio; further: potency means the concentration at half of the fitted maximal effect; on activation: series mostly up to about 92 µM; % of control where 0% means no effect). The settings on record: HCT-116 p53RE-bla, beta-lactamase FRET ratio, 16 h; activation: stronger effect = higher value. The essentials: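 Agonist-mode quantitative HTS in HCT-116 cells carrying a p53-response-element beta-lactamase reporter; 16 h compound treatment at 37 C, then FRET substrate loading for 2 h at room temperature and fluorescence read.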
On the technique in general: Quantitative high-throughput screening tests each substance at several concentrations.

The nature of experiment [3]: qHTS assay for small molecule disruptors of the mitochondrial membrane potential - 5 hr assay (AID 651755; calls by dose curve; further: potency means the concentration at half of the fitted maximal effect; nearly all actives have a fitted effect of over 40% in size). To be noted: JC-1-type ratio dye. The essentials: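 Seed HepG2 overnight, add compound, incubate 5 hr at 37C and 5% CO2, stain 30 min with Mito-MPS, then measure monomer (490/535 nm) and aggregate (540/590 nm) fluorescence.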
For experiment [4], the target named is Tumor necrosis factor (Homo sapiens) (UniProt P01375). The experiment is described as follows: qHTS assay to identify small molecules that stimulate Tumor Necrosis Factor-alpha (TNF-alpha) secretion (AID 651757; active means well fitted curve in the direction sought with a large enough effect in the signal ratio; the % refers to the signal ratio; further: potency means the concentration at half of the fitted maximal effect). The essentials:
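Human monocytic THP-1 cells are plated, treated with compound and held at 37 C for 17 hrs. Labeled anti-TNF-alpha antibody mixture is then added; after 3 hr at room temperature, TR-FRET signal reports secreted TNF-alpha.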

Experiment [5] can be described thus: qHTS assay for environmental chemicals that activate the Aryl hydrocarbon Receptor (AhR) signaling pathway (AID 651777). Further: % of control where 0% means no effect; nearly all actives have a fitted effect of over 15% in size. The settings on record: 1A2-DRE human hepatoma cells, luciferase, 24 h; activation: stronger effect = higher value. In a few lines: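 Quantitative HTS in stably transfected human liver-derived cells whose luciferase gene sits downstream of the CYP1A2 promoter and dioxin response element. After 24 hr exposure at 37 C, One-Glo luminescence was measured.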

In experiment [6] the target is Peroxisome proliferator-activated receptor alpha (Homo sapiens) (UniProt Q07869). Put plainly: qHTS assay for small molecule agonists of the peroxisome proliferator-activated receptor alpha (PPARalpha) signaling pathway (AID 651778). Further: potency means the concentration at half of the fitted maximal effect. On max response: % of control where 0% means no effect. The settings on record: PathHunter PPARalpha complementation, chemiluminescence, 6 h; max response: stronger effect = higher value. In a few lines: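 Cells plated at 2,000/well and held overnight at 37 C, 5% CO2, then compound added by pin tool for 6 hr; after PathHunter detection reagent and 60 min at room temperature, chemiluminescence from enzyme complementation was read.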

For experiment [7], the target named is Nuclear receptor ROR-gamma (Homo sapiens) (UniProt P51449). The experiment is described as follows: qHTS assay for small molecule antagonists of the retinoid-related orphan receptor gamma (ROR-gamma) signaling pathway (AID 651802). Further: nearly all actives have a fitted effect of over 60% in size. Further: potency means the concentration at half of the fitted maximal effect. In a few lines:
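Steps: cells dispensed; compound or DMSO transferred by pin tool; doxycycline added to induce the ROR response element-driven luciferase; plates held 16hr at 37C; ONE-Glo added and luminescence measured.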

Experiment [8] is described as follows: qHTS assay for small molecule agonists of the antioxidant response element (ARE) signaling pathway measured by Nrf2-dependant transcriptional activity (AID 720636; active means well fitted curve in the direction sought with a large enough effect in the repeat runs; an effect the other way counts as inactive or inconclusive; further: potency means the concentration at half of the fitted maximal effect; on activation: % of control where 0% means no effect). The essentials: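 Quantitative HTS format in HepG2 cells stably expressing an ARE-luciferase reporter; 16 hr compound treatment at 37 C, luciferase signal detected with ONE-Glo.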
The target in experiment [9] is Arylsulfatase A (Homo sapiens) (UniProt P15289). The experiment is described as follows: qHTS screen for enhancers of Arylsulfatase A (ASA1): LOPAC Validation Assay (AID 720538). Further: 0% is about no effect. The essentials: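 Read-out: fluorescence at Ex=525/Em=598 nm after 1N NaOH final stop. Patient fibroblasts carrying ASA-I179S had 48h compound exposure, then 14h room-temperature pNCS hydrolysis (0.5mM final) in lysis buffer. Signal increase = enhanced activity.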

Experiment [10] in a line: qHTS for compounds that reverse cellular toxicity of Amyloid beta (A-beta) peptide in yeast: LOPAC Validation Assay (AID 720559).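 Further: plate controls were DMSO for no effect and equimolar ferric chloride plus clioquinol rescue for full effect.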 The essentials:
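OD600 growth readout after 48 hr at 30 C; A-beta-toxic yeast plus pinned compounds in medium. Normalization: DMSO = negative, equimolar FeCl3 + clioquinol = positive.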

The nature of experiment [11]: qHTS for Activators of Parkin Expression: LOPAC Validation Assay (NLuc Reporter) (AID 720572;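 further: 0% = DMSO and 100% = positive control compound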). In a few lines: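 Cells harboring the Parkin-promoter coincidence reporter were treated for 24 h at seven concentrations. NLuc output was measured sequentially after the FLuc channel and scaled between DMSO and positive control values.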
The nature of experiment [12]: qHTS for Activators of Parkin Expression: LOPAC Validation Assay (FLuc Reporter) (AID 720573;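 further: 0% = DMSO and 100% = positive control compounds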). The essentials: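 FLuc luminescence read-out from a neuronal line expressing a Parkin-promoter-driven coincidence reporter. Cells treated 24 h at 37 C, 5% CO2 with compounds at 7 concentrations; signal increase normalized to DMSO and positive control.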
Experiment [13] is described as follows: qHTS assay for small molecule activators of the nuclear factor-kappa B (NF-kB) signaling pathway (AID 651749; active means well fitted activation curve with a large enough effect in the signal ratio; the % refers to the signal ratio; further: series mostly up to about 77 µM; % of control where 0% means no effect). To be noted: NF-kB-bla ME-180 cells, beta-lactamase FRET ratio, 16 h; stronger effect = higher value. In a few lines: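 Human ME-180 cervical cells with an NF-kB-bla construct; compounds added via 23 nL pin transfer, DMSO as vehicle; incubation 16 hr. Reporter activity measured by FRET disruption.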

Experiment [14] can be described thus: qHTS assay for small molecule disruptors of the mitochondrial membrane potential - 1 hr assay (AID 651754; calls by dose curve; further: on the % scale 0 is the no-effect control and ±100 the full control effect; nearly all actives have a fitted effect of over 35% in size). The essentials:
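Loss of mitochondrial potential shifts the cationic dye from red mitochondrial aggregates to green cytoplasmic monomers. Cells (HepG2) are treated with compound for 1 hr before a 30 min dye incubation at 37C.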

A short description of experiment [15]: qHTS assay to identify small molecules that stimulate interleukin-8 (IL-8) secretion (AID 651758; active means well fitted activation curve with a large enough effect in the signal ratio; the % refers to the signal ratio; further: potency means the concentration at half of the fitted maximal effect; on activation: 0% is about no effect). In a few lines:
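Quantitative HTS in THP-1 monocytic cells at 2000 cells per well, with 16 hrs compound incubation at 37 C. IL-8 in the medium was then quantified by HTRF immunoassay, read after 1-3 hrs at room temperature.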

Sequence of Peroxisome proliferator-activated receptor alpha (Homo sapiens) (Q07869 whole entry, looked up): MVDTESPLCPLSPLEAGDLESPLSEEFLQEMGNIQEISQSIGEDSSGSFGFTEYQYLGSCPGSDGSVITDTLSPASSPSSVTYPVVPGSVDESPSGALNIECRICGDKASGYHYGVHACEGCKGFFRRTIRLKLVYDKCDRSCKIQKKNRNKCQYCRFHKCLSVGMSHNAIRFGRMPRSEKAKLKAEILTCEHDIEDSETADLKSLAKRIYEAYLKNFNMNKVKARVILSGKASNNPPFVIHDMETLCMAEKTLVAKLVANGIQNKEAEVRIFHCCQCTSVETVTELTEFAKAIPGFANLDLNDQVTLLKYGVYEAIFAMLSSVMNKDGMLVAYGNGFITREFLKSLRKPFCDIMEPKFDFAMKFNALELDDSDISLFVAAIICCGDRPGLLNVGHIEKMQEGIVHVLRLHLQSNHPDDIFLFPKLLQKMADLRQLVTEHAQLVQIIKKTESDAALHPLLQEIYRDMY
Sequence of Tumor necrosis factor (Homo sapiens) (P01375 whole entry, looked up): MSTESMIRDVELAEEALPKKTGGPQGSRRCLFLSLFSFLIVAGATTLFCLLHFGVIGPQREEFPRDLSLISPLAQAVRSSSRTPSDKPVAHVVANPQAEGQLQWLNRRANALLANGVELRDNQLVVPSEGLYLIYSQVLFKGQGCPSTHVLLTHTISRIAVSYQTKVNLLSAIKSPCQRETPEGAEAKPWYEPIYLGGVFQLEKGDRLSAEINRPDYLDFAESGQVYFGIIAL
Sequence of Nuclear receptor ROR-gamma (Homo sapiens) (P51449 whole entry, looked up): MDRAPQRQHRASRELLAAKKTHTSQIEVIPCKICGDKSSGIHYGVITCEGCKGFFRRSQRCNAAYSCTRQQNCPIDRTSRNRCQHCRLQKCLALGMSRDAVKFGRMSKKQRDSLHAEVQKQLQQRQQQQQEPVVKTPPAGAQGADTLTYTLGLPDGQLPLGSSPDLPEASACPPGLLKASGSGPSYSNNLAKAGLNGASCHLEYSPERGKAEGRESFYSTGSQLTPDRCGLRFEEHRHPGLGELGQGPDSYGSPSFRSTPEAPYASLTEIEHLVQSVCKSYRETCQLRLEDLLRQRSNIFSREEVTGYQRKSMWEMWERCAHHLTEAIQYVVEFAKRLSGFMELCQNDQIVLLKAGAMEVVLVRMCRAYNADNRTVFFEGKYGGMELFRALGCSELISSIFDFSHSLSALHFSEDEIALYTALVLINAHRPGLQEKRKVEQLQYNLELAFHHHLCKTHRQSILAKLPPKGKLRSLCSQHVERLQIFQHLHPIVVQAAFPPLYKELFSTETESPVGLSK
Sequence of Arylsulfatase A (Homo sapiens) (P15289 whole entry, looked up): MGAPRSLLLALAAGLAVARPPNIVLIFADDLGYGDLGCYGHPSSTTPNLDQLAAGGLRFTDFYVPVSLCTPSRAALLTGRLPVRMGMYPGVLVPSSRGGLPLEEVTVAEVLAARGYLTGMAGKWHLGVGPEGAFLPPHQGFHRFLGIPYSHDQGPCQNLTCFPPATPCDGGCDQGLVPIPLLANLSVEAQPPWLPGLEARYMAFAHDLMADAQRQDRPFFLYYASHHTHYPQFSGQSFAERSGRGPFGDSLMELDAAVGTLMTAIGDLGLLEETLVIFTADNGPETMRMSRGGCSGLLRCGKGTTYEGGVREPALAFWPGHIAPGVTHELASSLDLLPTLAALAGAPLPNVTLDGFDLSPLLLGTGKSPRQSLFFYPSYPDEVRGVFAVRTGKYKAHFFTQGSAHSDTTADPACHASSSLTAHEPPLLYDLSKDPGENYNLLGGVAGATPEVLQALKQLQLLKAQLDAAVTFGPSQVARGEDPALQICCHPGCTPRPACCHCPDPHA

`CC[n+]1c(-c2ccccc2)c2cc(N)ccc2c2ccc(N)cc21`: the Potency is 33.5 µM (active) in experiment [1], 8.91 µM (active) in [2], 11.9 µM (active) in experiment [3] and 37.6 µM (active) in experiment [4]. The activation in experiment [5] was 11.3%. In addition, in [6], the max response was -2.33%. For the same compound, the Potency result in experiment [7] and in [8] was “inactive” throughout.

For the compound `COC(=O)C1=CCCN(C)C1`, the Potency result in [9] and in [11] was “inactive” throughout. The compound was classed as inactive in [10] and in experiment [12].

As for `CCCCCCCCC(=O)NCc1ccc(O)c(OC)c1`, in [13], the activation is -0.791%. For the same compound, the max response in [6] was 1.45%. For the same compound, the Potency result in experiment [8] was “inactive”.

Regarding `Oc1c(Br)cc(Br)cc1Br`, the Potency in experiment [1] is 42.2 µM (active); in experiment [6], 39.8 µM (active) and 35.5 µM (active). Moreover, the activation in experiment [13] is -2.42% and -0.471%; in experiment [5], 1.96% and 1.41%. Also, the Potency entry in [4] and in experiment [8] was “inactive” in each case.

In the case of `CN(C)C(=S)SSC(=S)N(C)C`, the Potency entry in experiment [1], in [14] and in experiment [4] was “inactive” in each case. Besides, the activation was 2.15% and 1.76% in [2]; -1.21% in experiment [13]; 8.11% and 11.6% in experiment [5]. Further, the Potency in [3] was 23.7 µM (active); in [7], 5.31 µM (active); in [8] it was 42.2 µM (active). The max response in experiment [6] was -9.79% and -7.98%.

With `CC[C@H]1CN2CCc3cc(OC)c(OC)cc3[C@@H]2C[C@@H]1C[C@H]1NCCc2cc(OC)c(OC)cc21`, in [12], the result was inactive.

Consider `CCCCCCCCCCCC[N+](C)(C)CCOc1ccccc1`, for which the activation in experiment [2] was 13.3%; in [5], -2.77%. Moreover, the Potency entry in experiment [4], in [15] and in experiment [8] was “inactive” throughout. For the same compound, the max response in experiment [6] is -0.963%. Besides, in experiment [7], the Potency was 10.6 µM (active).

For the compound `C[C@@H]1C[C@@H]([C@H](O)CC2CC(=O)NC(=O)C2)C(=O)[C@@H](C)C1`, the activation in [2] is 3.69% and -1.29% and 0.673%; in [13], 5.34%. The Potency entry in experiment [4] and in experiment [8] was “inactive” each time. Moreover, the max response in [6] was -1.34% and -7.61% and -0.958%. Also, the Potency in experiment [7] is 150 nM (active) and 237 nM (active).

Consider `COP(=O)(OC)OC=C(Cl)Cl`, for which the Potency in [1] is 37.6 µM (active) and 42.2 µM (active) and 30.6 µM (active); in experiment [15], 21.1 µM (active) and 66.8 µM (active). For the same compound, the activation was 1.84% and 0.182% in experiment [13]; 2.56% [middle of 4 runs] in experiment [5]. Further, the Potency entry in experiment [4], in experiment [7] and in [8] was “inactive” each time. In addition, the max response in experiment [6] is -1.1% [middle of 4 runs].
